Shown are actives, neighbours in structure and some others; about 5.8% of the full set was active somewhere.
TRPV1 potentiator – HTS Assay for Compounds that Act as Potentiators of the Vanilloid Receptor 1 | potentiation, % at 8.33 µM | AID 540277, 2011 | 0.02% of 320,000 active | TRPV1-expressing cells, Fluo-8 calcium influx, capsaicin EC20 potentiation; in the data active means potentiation above about 80%; inconclusive means between about 30% and that limit
Target sequence (Q8NER1 whole entry, looked up): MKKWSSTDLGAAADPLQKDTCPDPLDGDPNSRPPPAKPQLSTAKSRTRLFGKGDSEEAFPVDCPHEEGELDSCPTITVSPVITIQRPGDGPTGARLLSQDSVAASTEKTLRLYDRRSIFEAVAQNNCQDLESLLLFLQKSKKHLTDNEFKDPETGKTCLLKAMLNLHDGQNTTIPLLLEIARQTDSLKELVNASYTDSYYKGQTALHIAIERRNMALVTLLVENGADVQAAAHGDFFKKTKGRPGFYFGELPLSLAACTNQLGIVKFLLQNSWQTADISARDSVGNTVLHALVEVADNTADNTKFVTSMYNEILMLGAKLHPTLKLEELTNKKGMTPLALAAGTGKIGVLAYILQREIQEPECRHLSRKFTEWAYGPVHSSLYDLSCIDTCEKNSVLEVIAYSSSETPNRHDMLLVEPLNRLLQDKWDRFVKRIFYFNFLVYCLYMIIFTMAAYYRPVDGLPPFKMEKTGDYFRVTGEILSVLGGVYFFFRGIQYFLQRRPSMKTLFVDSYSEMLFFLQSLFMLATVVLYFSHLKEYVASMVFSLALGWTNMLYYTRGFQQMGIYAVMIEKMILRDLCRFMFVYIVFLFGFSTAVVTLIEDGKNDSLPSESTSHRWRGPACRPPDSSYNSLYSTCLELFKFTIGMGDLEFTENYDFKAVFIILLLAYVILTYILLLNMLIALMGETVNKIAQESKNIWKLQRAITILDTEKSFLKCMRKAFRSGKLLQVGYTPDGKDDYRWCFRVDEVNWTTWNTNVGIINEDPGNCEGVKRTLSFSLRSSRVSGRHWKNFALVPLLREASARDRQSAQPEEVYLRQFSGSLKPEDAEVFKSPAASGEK
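Cells expressing TRPV1 were dye-loaded with Fluo-8 and read kinetically: 10 s baseline, 3 min after compound (agonist portion), then 2 min after EC20 capsaicin (allosteric enhancer portion). Calcium-bound dye fluorescence at 480/520 nm.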
VP16 counter – VP16 counterscreen qHTS for inhibitors of ROR gamma transcriptional activity; Drosophila S2 Gal4-VP16 UAS-luciferase, luminescence, 20 h; Potency, µM (titrated, usually from 53.6 µM), most hits filed as inhibitors; 3.5% of 310,000 active;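 further: Gal4-VP16 expression switched on by copper sulfate through the metallothionein promoter; nearly all actives have a fitted effect of over 50% in size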
uPA surface inh – qHTS for Inhibitors of Cell Surface uPA Generation; AID 540303, 2011; Potency, µM (highest dose often 38.3 µM), usual class: inhibitors; cell surface uPA generation assay, qHTS; 0.31% of 330,000 active; active means well fitted inhibition curve with a large enough effect; inconclusive means small, poorly fitted or top-dose-only effect; inactive means no such curve, though single readings can be large or run the other way; tested in mouse RAW 264.7 cells; further: nearly all actives have a fitted effect of over 55% in size
RORgamma inh – qHTS for inhibitors of ROR gamma transcriptional activity; Drosophila S2 Gal4-RORgamma UAS-luciferase reporter, 20 h; Potency, µM (top dose mostly 53.6 µM), actives largely listed as inhibitors; 5.4% of 310,000 active; Nuclear receptor ROR-gamma (Mus musculus), P51450; AID 2551, 2010; further: nearly all actives have a fitted effect of over 60% in size
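Compounds are pin-transferred onto Drosophila Schneider cells expressing a copper-inducible Gal4–ROR gamma transactivation domain fusion. After 1 hr, copper sulfate is added to 700 uM final; luciferase is read 20 hr later.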
TRPV1 agonist – HTS Assay for Compounds that Act as Agonists of the Vanilloid Receptor 1; TRPV1-expressing cells, Fluo-8 calcium influx, agonist mode; 0.19% of 320,000 active; activation, % at 8.33 µM; in the data active means activation above about 80%; inconclusive means between about 30% and that limit
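Fluo-8 calcium influx in TRPV1-expressing cells, kinetic read (ex 480/em 520 nm). Compound added and read 3 min for agonist activity, followed by capsaicin at EC20 final and 2 min further read for enhancement.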
A number is an active result; i = inactive; ? = inconclusive; nt = no result shown; [ ] = another dose, or the depositor's remark. Unless noted, the call rests on the fitted dose curve; in most records, active means well fitted curve in the direction sought with a large enough effect; inconclusive means small, poorly fitted or top-dose-only effect, or another doubt; inactive means no such curve, though single readings can be large; an effect the other way counts as inactive or inconclusive.

SMILES | TRPV1 potentiator | VP16 counter | uPA surface inh | RORgamma inh | TRPV1 agonist
Cc1ccc(CNC(=O)C(Cc2ccccc2)NS(=O)(=O)c2ccc(Br)s2)cc1 (configuration not stated) | i | i | i | ? | i
C/C(=N\NC(=O)c1cc(C)nc2ccccc12)c1cccs1 | nt | i | i | i | nt
Cc1ccc2c(Cl)c(C)c(N3CCCCC3)nc2n1 | i | ? | i | 4µM | i
N#C/C(=C(/O)COC(=O)c1ccc(Cl)c(S(=O)(=O)N2CCOCC2)c1)c1nc2ccccc2[nH]1 | i | 7.08µM | i | 3.55µM | i
S=C(Nc1cccc(Cl)c1)NC1CCCCC1 | i | 10µM | i | 3.5µM | i
COc1ccc(NC(=O)C(=O)Nc2cccc3cccnc23)cc1OC | i | 2.8µM | i | 1.8µM | i
CC(=O)C(C(C)=O)c1c(Cl)c(O)c(O)c2c(C(=O)c3ccccc3)coc12 | i | ? | i | 16µM | i
O=C(CCOc1ccccc1)Nc1nnc(-c2ccc3c(c2)OCCO3)o1 | i | 20µM | i | 8.9µM | i
Cc1ccc2nc(-c3ccncc3)c(Nc3ccccc3)n2c1 | i | i | i | i[10 µM] | i
COc1ccc(CNC(=O)C(c2ccco2)N(C(=O)c2snc(C(N)=O)c2N)c2ccccc2OC)cc1 (configuration not stated) | i | i | i | i | i
COc1ccc(C(=O)NCc2cnn(C)c2C)cc1OC1CCN(C(C)C)CC1 | i | i | i | i | i
COc1ccccc1N1CCN(C(=O)c2ccc3c(Cl)c4c(nc3c2)CCCC4)CC1 | i | i | 4.5µM | ? | i
Fc1cccc(/C=N/Nc2ccccn2)c1 | i | ? | i | 11.2µM | i
CCCC1(CC)C(=O)NC(=O)N=C1N (configuration not stated) | nt | nt | i | nt | nt
CCCOc1ccc(-c2c(C(=O)N/N=C/c3cccs3)nnn2-c2nonc2N)cc1 | i | 3.2µM | i | 2.2µM | ?
CC(=O)OCC1OC(C#CC(C)(C)C)C=CC1OC(C)=O (configuration not stated) | nt | i[10 µM] | nt | ? | nt
O=C(OCn1ncc(Cl)c(Cl)c1=O)c1cccc(C(F)(F)F)c1 | i | i | i | i | i
C=CCOc1c(CNc2nccs2)cccc1OCC | i | ? | nt | 11µM | i
C=CCNC(=O)COc1ccc(S(=O)(=O)N2CCCC2)cc1 | i | i | i | i | i
COc1ccc(S(=O)(=O)NCCCC(=O)Nc2ccc(Sc3ccc(N)cc3)cc2)cc1 | nt | ? | nt | i | nt
N#CC1=C(N)C2=CCCC[C@H]2[C@H](c2ccccc2)C1(C#N)C#N | i | i | i | i | i
Cc1c(N=C2NC(=O)/C(=C/c3ccc(O)cc3)S2)c(=O)n(-c2ccccc2)n1C | i | ? | i | 5µM | i
COC(=O)c1cc2c(C(F)(F)F)nn(C)c2s1 | i | i | i | i | i
CSCC[C@H](NC(=O)[C@H](CC(C)C)NC(=O)[C@@H]1CCCN1C(=O)[C@H](Cc1ccccc1)NC(=O)[C@H](Cc1ccccc1)NC(=O)[C@@H]1CCC(=O)N1)C(N)=O | nt | i | nt | i | nt
Cc1nn(Cc2ccc(C(=O)NC(C)(C)C)o2)c(C)c1Br | i | 10µM | i | ? | i
SMILES | TRPV1 potentiator | VP16 counter | uPA surface inh | RORgamma inh | TRPV1 agonist
FC(F)(F)c1ccc2c(c1)[nH]c(=S)n2C1CC1 | i | ? | i | 1.4µM | i
Nc1c(C(=O)Nc2ccccc2)nnn1-c1ccc2c(c1)OCCO2 | i | ? | i | 10µM | i
CCN(CC)S(=O)(=O)c1ccc(C(=O)O)cc1 | i | i | i | i | i
O=C(NN=C1CCCC1)c1[nH]c2ccc(Cl)cc2c1-c1ccccc1 | i | ? | i | 11µM | i
COc1cc(NC(=O)CSc2ncnc3sc4c(c23)CCC(C)C4)c(C(=O)O)cc1OC (configuration not stated) | i | ? | i | 11.2µM | i
COc1cccc(C2=NN(C(=O)c3ccccc3)C(O)(C(F)(F)F)C2)c1 (configuration not stated) | i | ? | i | 10µM | i
CC(=O)Nc1ccc(NC(=O)CSc2nnc(NC(=O)c3ccc(Br)o3)s2)cc1 | i | 11µM | ? | 3.2µM | i
Cn1c(=O)cc(SCC(=O)NCCC2=CCCCC2)c2cc(Cl)ccc21 | i | i | i | i | i
Cc1ccc(N2CC(NC(=O)C(=O)c3c(C)[nH]c4ccccc34)CC2=O)cc1C (configuration not stated) | i | nt | i | nt | i
CC(C)Oc1ccc(S(=O)(=O)N2CCOCC2)cc1NC(=O)C1=COCCO1 | i | nt | i | nt | i
CCOc1ccc(N2C(=O)CC(Sc3ncccn3)C2=O)cc1 (configuration not stated) | i | ? | i | ? | i
O=C(CCCCCN1C(=O)c2cccc3cccc(c23)C1=O)NO | nt | i | nt | ? | nt
O=C1C=C[C@@H](O)[C@H]2[C@@H]3C(=O)N(c4cccc(Oc5ccccc5)c4)C(=O)[C@@H]3CC[C@H]12 | nt | i[10 µM] | nt | i[10 µM] | nt
COC(=O)C1C(=O)c2c(C)noc2CC1(C)C (configuration not stated) | i | i | i | i | i
COc1cccc(NC(=O)C(OC(=O)c2ccc([N+](=O)[O-])o2)c2ccccc2)c1 (configuration not stated) | i | i | i | 14µM | i
CC(C)=CCN1CCN(Cc2cc(C(C)C)n[nH]2)CC1CCO (configuration not stated) | i | i | i | i | i
Cc1[nH]c2ccc(-c3n[nH]c(=S)n3C)cc2c1C | i | ? | i | 11µM | i
CCN(CC)CCOC(=O)c1ccc(NC(=O)CCCN2C(=O)/C(=C\c3cccs3)SC2=S)cc1 | i | 11µM | i | 11µM | i
COc1ccc(NC(=S)NCc2ccc(Cl)cc2)c(OC)c1 | i | ? | i | i[1.91 µM] | i
CCN(CC(=O)Nc1cc(Cl)ccc1-n1cncn1)Cc1nc2ccccc2c(=O)[nH]1 | i | nt | i | nt | i
O=C(NNC1=C(C(=O)C(F)(F)F)CCC1)c1ccccc1Cl | i | 6.31µM | i | 5.62µM | i
Cn1ccnc1SCC(=O)c1cccc(C(F)(F)F)c1 | i | i | i | ? | i
CCc1ccc(CCC(=O)Nc2nccs2)o1 | i | i | i | i | i
Cc1ccc(/C=N/n2c(-c3cccnc3)n[nH]c2=S)s1 | i | ? | i | 7.1µM | i
Cc1cc(C(=O)CSc2nc3ccccc3[nH]2)c(C)n1C | i | i | i | ? | i
SMILES | TRPV1 potentiator | VP16 counter | uPA surface inh | RORgamma inh | TRPV1 agonist
CCOC(=O)c1cnc2ccccc2c1NCc1ccco1 | nt | ? | i | 6.3µM | nt
CC(C)CCn1c(NCCc2ccccc2)nc2c1c(=O)n(C)c(=O)n2C | i | ? | i | i | i
Cc1nc(S/C(=C\c2ccc(-c3ccc(C(=O)O)c(Cl)c3)o2)C(=O)O)n[nH]1 | i | i | i | i | i
S=C(Nc1ccccc1)N1CCN(c2ccccc2)CC1 | nt | nt | i | nt | nt
CC(C)Oc1cccc(C(=O)NC(=S)Nc2ccccc2N2CCOCC2)c1 | i | 5.6µM | i | 5.6µM | i
S=C(NCc1ccccn1)Nc1ccc(Cl)c(Cl)c1 | i | 5µM | i | 2.5µM | i
